Where “and” joins values, the source holds several entries; their conditions need not be identical. Equal values may be shown once. Records with an inconclusive call do not appear. A structure can be active in one record and inactive in another. Calls of active or inactive are those of the source. Unless noted, calls come from the whole dose curve.
Tests used:
[1] = target: Peroxisome proliferator-activated receptor delta (Homo sapiens) (UniProt Q03181); assay: qHTS assay for small molecule agonists of peroxisome proliferator-activated receptor delta signaling (AID 588534);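 note: 0% = DMSO basal wells and 100% = positive control agonist at 10 µM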
Outline: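 Fluorescence from CCF4 substrate cleavage by beta-lactamase reporter, read 2 hrs at RT, measured agonist activity. Compounds were tested with 18 hrs exposure at 37 C. Concentration-response data fitted to Hill equation.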

[2] = target: Glucocorticoid receptor (Homo sapiens) (UniProt P04150); assay: qHTS assay for small molecule agonists of glucocorticoid receptor signaling (AID 588532; active = well fitted curve in the direction sought with a large enough effect in the signal ratio, with a control signal flat; the % refers to the signal ratio;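 note: 100% = dexamethasone at 0.1 µM and 0% = DMSO only wells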); conditions: HeLa MMTV-bla, beta-lactamase ratio, agonist, 18 h; activation: stronger effect = higher value, percent of dexamethasone control, DMSO zero
Outline: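 Agonist-mode qHTS: GRE-driven beta-lactamase in HeLa cells exposed 18 h to titrated compounds (up to 92 uM), then CCF4 ratio read after 2 h at RT; Hill-fitted EC50, efficacy relative to 0.1 uM dexamethasone.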

[3] = target: Glucocorticoid receptor (Homo sapiens) (UniProt P04150); assay: qHTS assay for small molecule antagonists of glucocorticoid receptor signaling (AID 588533; active = well fitted inhibition curve with a large enough effect in the signal ratio, with a control signal flat, not every such curve was filed as active; the % refers to the signal ratio;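 note: cells stimulated with 2 nM dexamethasone as agonist; % is set by controls: 0 for no effect and ±100 for the full control effect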)
Outline: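 Antagonist-mode qHTS: compound titrations added to GRE-bla HeLa cells, then dexamethasone 2 nM final; 18 h, 37 C. CCF4 FRET fluorescence normalized to dexamethasone and DMSO; IC50 from Hill fit.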

[4] = qHTS assay for small molecule antagonists of peroxisome proliferator-activated receptor delta signaling (AID 588535; active = well fitted inhibition curve with a large enough effect in the signal ratio, with a control signal flat, not every such curve was filed as active; the % refers to the signal ratio;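 for max response: cells co-treated with a PPAR-delta agonist as stimulator during compound exposure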); conditions: HEK293T PPARd-UAS-bla, beta-lactamase FRET ratio, 18 h; 460 nm channel
Outline: (§1)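 HEK293T PPAR-delta-UAS-bla cells, 4000/well, 2% charcoal/dextran FBS; 5 h 37 C; cpd titration; 18 h 37 C; CCF4 2 h RT; FI 460/530 nm; Hill fit → IC50, efficacy.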

[5] = target: Peroxisome proliferator-activated receptor delta (Homo sapiens) (UniProt Q03181); assay: as above
Outline: as §1

[6] = target: Peroxisome proliferator-activated receptor gamma (Homo sapiens) (UniProt P37231); assay: qHTS assay for small molecule agonists of peroxisome proliferator-activated receptor gamma signaling (AID 588536; active = well fitted curve in the direction sought with a large enough effect in the signal ratio, with a control signal flat, not every such curve was filed as active; the % refers to the signal ratio;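 note: 0% = DMSO basal wells and 100% = rosiglitazone at 2 µM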)
Outline: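 PPAR-gamma-UAS-bla HEK293 cells in medium with 1% charcoal/dextran-treated FBS were exposed to compounds for 16 h at 37 C. Beta-lactamase activity was read with CCF4 substrate (405 nm excitation, 460/530 nm emission).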

[7] = target: Peroxisome proliferator-activated receptor gamma (Homo sapiens) (UniProt P37231); assay: qHTS assay for small molecule antagonists of peroxisome proliferator-activated receptor gamma signaling (AID 588537; active = well fitted inhibition curve with a large enough effect in the signal ratio, with a control signal flat, not every such curve was filed as active; the % refers to the signal ratio;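 note: reporter cells co-stimulated with 50 nM rosiglitazone agonist during compound treatment; % of control where 0% means no effect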)
Outline: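 Antagonist mode, beta-lactamase reporter in HEK293; charcoal/dextran FBS 1%; 3000 cells/well, 37 C 6-6.5 h; cpd titration + rosiglitazone 50 nM final, 16 h 37 C; CCF4, 2 h RT; 460/530 nm; Hill fit → IC50, efficacy.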

[8] = qHTS assay for small molecule agonists of retinoid X receptor alpha signaling (AID 588544); conditions: HEK293T RXRa-UAS-bla, beta-lactamase reporter, 18 h; 530 nm emission;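 for activation: 0% = DMSO basal wells and 100% = reference agonist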
[9] = target: Retinoic acid receptor RXR-alpha (Homo sapiens) (UniProt P19793); assay: as above
[10] = target: Thyroid hormone receptor beta (Homo sapiens) (UniProt P10828); assay: qHTS assay for small molecule agonists of thyroid hormone receptor beta signaling (AID 588545)
Outline: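 In this cell-based screen, titrated compounds act on HEK 293 cells held in medium with 2% charcoal/dextran FBS, NEAA and pyruvate for 18 hrs at 37 C. Responses are expressed relative to T3 (10 nM) as 100% and basal DMSO as 0%.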

[11] = qHTS assay for small molecule antagonists of retinoid X receptor alpha signaling (AID 588546; active = well fitted inhibition curve with a large enough effect in the signal ratio, with a control signal flat, not every such curve was filed as active; the % refers to the signal ratio;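 note: cells stimulated with 9-cis-retinoic acid as agonist; % is set by controls: 0 for no effect and ±100 for the full control effect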); conditions: HEK293T RXRa-UAS-bla, beta-lactamase ratio, antagonist mode; measured here: W530 green channel, cytotoxicity proxy
Outline: (§2)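 Beta-lactamase reporter inhibition, read as CCF4 fluorescence ratio (ex 405, em 460/530 nm) after 2 h at RT. HEK293T UAS-bla cells, 2500/well, were stimulated with 9-cis-RA at 500 or 100 nM final alongside test compound for 18 h at 37 C.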

[12] = target: Retinoic acid receptor RXR-alpha (Homo sapiens) (UniProt P19793); assay: as above; conditions: HEK293T RXRa-UAS-bla, beta-lactamase ratio, antagonist mode
Outline: as §2

[13] = target: Thyroid hormone receptor beta (Homo sapiens) (UniProt P10828); assay: qHTS assay for small molecule antagonists of thyroid hormone receptor beta signaling (AID 588547; active = well fitted inhibition curve with a large enough effect in the signal ratio, with a control signal flat, not every such curve was filed as active; the % refers to the signal ratio;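 note: cells stimulated with 0.4 nM T3 agonist during compound exposure; series mostly up to about 77 µM; % is set by controls: 0 for no effect and ±100 for the full control effect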); conditions: TR-UAS-bla HEK293, beta-lactamase ratio, antagonist mode, 18 h
Outline: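 Inhibition of T3-driven (0.4nM final) beta-lactamase reporter activity was measured over 0.59 nM to 92 uM compound after 18 h at 37 C. The cells were GripTite HEK293 TR-UAS-bla in charcoal/dextran-stripped serum, with CCF4 ratio read-out and IC50 from Hill fits.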

[14] = qHTS assay for small molecule activators of the p53 signaling pathway (AID 651743; active = well fitted activation curve with a large enough effect in the signal ratio, not every such curve was filed as active; the % refers to the signal ratio; note: series mostly up to about 92 µM; % of control where 0% means no effect); conditions: HCT-116 p53RE-bla, beta-lactamase FRET ratio, 16 h; activation: stronger effect = higher value
Outline: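 Read-out is fluorescence intensity from the LiveBLAzer B/G FRET substrate, added for 2 hours at room temperature after HCT-116 p53RE-bla cells had been incubated with compounds for 16 hours at 37 C.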

[15] = qHTS assay for small molecule activators of the nuclear factor-kappa B (NF-kB) signaling pathway (AID 651749; active = well fitted activation curve with a large enough effect in the signal ratio; the % refers to the signal ratio; note: series mostly up to about 77 µM; % of control where 0% means no effect); conditions: NF-kB-bla ME-180 cells, beta-lactamase FRET ratio, 16 h; activation: stronger effect = higher value
Outline: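 Readout: beta-lactamase reporter driven by an NF-kB response element, detected fluorescently as loss of FRET. Cells were the ME-180 line, treated 16 hr at 37C with pin-transferred compound.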

[16] = qHTS assay for environmental chemicals that activate the Aryl hydrocarbon Receptor (AhR) signaling pathway (AID 651777; active = well fitted curve in the direction sought with a large enough effect; an effect the other way counts as inactive or inconclusive; note: % of control where 0% means no effect; nearly all actives have a fitted effect of over 15% in size); conditions: 1A2-DRE human hepatoma cells, luciferase, 24 h; activation: stronger effect = higher value
Outline: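 1A2-DRE human hepatoma reporter line; 1,200 cells/well; cmpd or DMSO 24 h, 37 C/5% CO2; One-Glo 30 min RT; luciferase lum.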

[17] = target: Peroxisome proliferator-activated receptor alpha (Homo sapiens) (UniProt Q07869); assay: qHTS assay for small molecule agonists of the peroxisome proliferator-activated receptor alpha (PPARalpha) signaling pathway (AID 651778; active = well fitted curve in the direction sought with a large enough effect; an effect the other way counts as inactive or inconclusive; note: % of control where 0% means no effect); conditions: PathHunter PPARalpha complementation, chemiluminescence, 6 h; max response: stronger effect = higher value
Outline: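 Chemiluminescence from complemented enzyme reported PPARalpha activation in cells after 6 hr of compound treatment at 37 C. The detection reagent was incubated for 60 min at room temperature, and compounds were scored as agonists.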

[18] = qHTS assay for small molecule agonists of the antioxidant response element (ARE) signaling pathway measured by Nrf2-dependant transcriptional activity (AID 720636; active = well fitted curve in the direction sought with a large enough effect in the repeat runs; an effect the other way counts as inactive or inconclusive; note: potency is the fitted concentration of half-maximal effect;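 for activation: HepG2 cells with an ARE-driven luciferase reporter; % of control where 0% means no effect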)
Outline: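 Cells: ARE-luc HepG2 with Nrf2-responsive luciferase. Medium contained 1% dialyzed FBS. Compound exposure lasted 16 hr at 37 C and 5% CO2, followed by ONE-Glo luciferase detection.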

[19] = qHTS assay for small molecule agonists of the antioxidant response element (ARE) signaling pathway measured by Nrf2-dependant transcriptional activity - cell viability counter screen (AID 720653; active = well fitted curve in the direction sought with a large enough effect in the repeat runs; an effect the other way counts as inactive or inconclusive; note: % is set by controls: 0 for no effect and ±100 for the full control effect); conditions: ARE-bla HepG2 viability, CellTiter-Glo ATP luminescence, 16 h; max response: stronger effect = lower value
Outline: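 Cytotoxicity counter screen: intracellular ATP quantified by CellTiter-Glo luminescence in the same ARE-bla HepG2 plates, after 16 h compound exposure and a 2 h beta-lactamase substrate step.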

[20] = qHTS assay for cell viability of HEK293 cells (AID 743288; active = well fitted curve in the direction sought with a large enough effect; an effect the other way counts as inactive or inconclusive; note: % is set by controls: 0 for no effect and ±100 for the full control effect; nearly all actives have a fitted effect of over 50% in size); conditions: ATP luminescence (CellTiter-Glo), 18 h; max response: stronger effect = lower value
Outline: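 Parental HEK293 cells were seeded at 2,000 cells/well, rested at least 5 h at 37 C, then exposed to compounds in DMSO for 18 h at 37 C. Viability was read as ATP-dependent luciferase luminescence after 30 min at room temperature.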

[21] = qHTS assay for cell viability of the p53RE-bla HCT-116 cell line (AID 743292; active = well fitted curve in the direction sought with a large enough effect; an effect the other way counts as inactive or inconclusive; note: % is set by controls: 0 for no effect and ±100 for the full control effect; nearly all actives have a fitted effect of over 55% in size)
Outline: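 HCT-116 p53RE-bla cells seeded 4,000/well; 5 h at 37 C; compound (DMSO) added; 16 h at 37 C; CellTiter-Glo added, 30 min RT; luminescence read.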

[22] = target: Nuclear receptor subfamily 1 group I member 2 (Rattus norvegicus) (UniProt Q9R1A7); assay: qHTS assay for small molecule activators of the rat pregnane X receptor (rPXR) signaling pathway (AID 651751; call rule not given here; note: 0% is about no effect); conditions: rPXR reporter cells, luciferase (One-Glo), 24 h
[23] = qHTS assay for small molecule activators of the human pregnane X receptor (PXR) signaling pathway (AID 720659; call rule not given here; note: 0% is about no effect)
[24] = target: Vitamin D3 receptor (Homo sapiens) (UniProt P11473); assay: qHTS assay for small molecule agonists of vitamin D receptor signaling (AID 588543);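 note: 0% = DMSO basal and 100% = reference agonist control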
Outline: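 GeneBLAzer VDR-UAS-bla HEK293T cells in 2% charcoal-stripped FBS medium were dosed with compound titrations for 16 h at 37 °C; CCF4 β-lactamase readout (405 nm ex, 460/530 nm em). EC50 and efficacy from Hill fits, normalized to 50 nM calcitriol (100%) and DMSO (0%).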

[25] = qHTS assay for small molecule agonists of the antioxidant response element (ARE) signaling pathway (AID 651741; active = well fitted activation curve with a large enough effect in the signal ratio; the % refers to the signal ratio; note: potency is the fitted concentration of half-maximal effect; for activation: % of control where 0% means no effect)
Outline: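 Quantitative HTS in HepG2 cells stably expressing an ARE-beta-lactamase reporter; 16 h compound exposure at 37 C, followed by 2 h room-temperature incubation with LiveBLAzer B/G FRET substrate and fluorescence measurement.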

[26] = target: Vitamin D3 receptor (Homo sapiens) (UniProt P11473); assay: qHTS assay for small molecule antagonists of vitamin D receptor signaling (AID 588541)
Outline: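 Antagonist-mode beta-lactamase reporter assay: HEK293T VDR-UAS-bla cells were exposed to titrated compound alongside 1-alpha,25-dihydroxyvitamin D3 at 3 nM final for 16 h. Values were normalized to the 50 nM agonist control and DMSO basal, with IC50 and efficacy from Hill equation fits.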

Sequence of Thyroid hormone receptor beta (Homo sapiens) (P10828 whole entry, looked up): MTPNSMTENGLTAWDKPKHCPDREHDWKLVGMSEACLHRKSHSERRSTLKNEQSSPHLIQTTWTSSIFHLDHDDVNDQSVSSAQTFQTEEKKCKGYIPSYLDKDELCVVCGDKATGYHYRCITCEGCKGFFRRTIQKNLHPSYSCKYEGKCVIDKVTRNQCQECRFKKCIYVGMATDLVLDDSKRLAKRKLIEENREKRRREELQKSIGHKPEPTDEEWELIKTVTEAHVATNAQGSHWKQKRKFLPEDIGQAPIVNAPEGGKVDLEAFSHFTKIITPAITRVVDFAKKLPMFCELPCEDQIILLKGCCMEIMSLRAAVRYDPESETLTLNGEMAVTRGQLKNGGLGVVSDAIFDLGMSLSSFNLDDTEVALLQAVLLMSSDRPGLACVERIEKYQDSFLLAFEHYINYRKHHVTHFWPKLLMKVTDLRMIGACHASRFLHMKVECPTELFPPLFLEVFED
Sequence of Glucocorticoid receptor (Homo sapiens) (P04150 whole entry, looked up): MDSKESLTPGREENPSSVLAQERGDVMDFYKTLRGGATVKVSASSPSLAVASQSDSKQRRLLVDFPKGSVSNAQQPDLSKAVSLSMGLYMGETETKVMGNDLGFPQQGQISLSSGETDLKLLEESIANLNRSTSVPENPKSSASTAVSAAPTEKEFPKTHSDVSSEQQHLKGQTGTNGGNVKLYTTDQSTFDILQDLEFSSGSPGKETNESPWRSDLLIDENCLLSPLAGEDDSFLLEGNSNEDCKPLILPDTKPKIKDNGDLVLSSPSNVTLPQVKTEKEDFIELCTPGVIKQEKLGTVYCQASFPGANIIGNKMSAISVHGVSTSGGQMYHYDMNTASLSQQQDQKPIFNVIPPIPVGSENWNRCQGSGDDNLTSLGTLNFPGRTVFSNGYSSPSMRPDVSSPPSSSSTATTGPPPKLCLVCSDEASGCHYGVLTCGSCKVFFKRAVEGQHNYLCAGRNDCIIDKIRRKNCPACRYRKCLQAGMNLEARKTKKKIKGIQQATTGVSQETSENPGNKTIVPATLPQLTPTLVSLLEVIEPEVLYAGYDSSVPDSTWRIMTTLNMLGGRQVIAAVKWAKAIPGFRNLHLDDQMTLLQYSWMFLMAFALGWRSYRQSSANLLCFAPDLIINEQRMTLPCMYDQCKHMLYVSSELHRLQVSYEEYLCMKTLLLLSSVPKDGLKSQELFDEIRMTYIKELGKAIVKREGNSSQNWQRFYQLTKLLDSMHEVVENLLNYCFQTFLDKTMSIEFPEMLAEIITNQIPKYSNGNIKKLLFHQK
Sequence of Peroxisome proliferator-activated receptor alpha (Homo sapiens) (Q07869 whole entry, looked up): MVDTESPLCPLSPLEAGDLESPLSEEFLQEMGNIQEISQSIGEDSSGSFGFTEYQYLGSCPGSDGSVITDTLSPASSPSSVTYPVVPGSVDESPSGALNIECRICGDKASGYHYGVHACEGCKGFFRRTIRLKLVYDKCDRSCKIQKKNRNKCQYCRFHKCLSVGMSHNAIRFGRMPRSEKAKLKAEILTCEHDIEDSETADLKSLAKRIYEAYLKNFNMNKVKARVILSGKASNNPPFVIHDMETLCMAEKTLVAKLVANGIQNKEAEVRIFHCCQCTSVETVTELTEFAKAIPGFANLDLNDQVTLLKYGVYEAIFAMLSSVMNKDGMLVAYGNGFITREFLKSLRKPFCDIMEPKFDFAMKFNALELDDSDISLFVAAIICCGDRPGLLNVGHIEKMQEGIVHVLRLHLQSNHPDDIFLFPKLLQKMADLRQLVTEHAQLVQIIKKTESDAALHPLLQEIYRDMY
Sequence of Peroxisome proliferator-activated receptor delta (Homo sapiens) (Q03181 whole entry, looked up): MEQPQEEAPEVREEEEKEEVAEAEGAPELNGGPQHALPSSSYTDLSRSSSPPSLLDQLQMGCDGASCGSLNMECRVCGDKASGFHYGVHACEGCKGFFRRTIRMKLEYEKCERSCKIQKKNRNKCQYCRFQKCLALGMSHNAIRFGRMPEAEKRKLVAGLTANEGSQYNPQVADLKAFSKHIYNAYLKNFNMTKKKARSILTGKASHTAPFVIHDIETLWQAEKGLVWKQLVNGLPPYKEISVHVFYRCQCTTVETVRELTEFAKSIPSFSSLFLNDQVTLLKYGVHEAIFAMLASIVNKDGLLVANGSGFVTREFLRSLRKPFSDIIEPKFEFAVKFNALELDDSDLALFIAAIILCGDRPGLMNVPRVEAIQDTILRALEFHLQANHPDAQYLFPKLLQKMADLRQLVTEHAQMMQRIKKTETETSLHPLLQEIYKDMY
Sequence of Peroxisome proliferator-activated receptor gamma (Homo sapiens) (P37231 whole entry, looked up): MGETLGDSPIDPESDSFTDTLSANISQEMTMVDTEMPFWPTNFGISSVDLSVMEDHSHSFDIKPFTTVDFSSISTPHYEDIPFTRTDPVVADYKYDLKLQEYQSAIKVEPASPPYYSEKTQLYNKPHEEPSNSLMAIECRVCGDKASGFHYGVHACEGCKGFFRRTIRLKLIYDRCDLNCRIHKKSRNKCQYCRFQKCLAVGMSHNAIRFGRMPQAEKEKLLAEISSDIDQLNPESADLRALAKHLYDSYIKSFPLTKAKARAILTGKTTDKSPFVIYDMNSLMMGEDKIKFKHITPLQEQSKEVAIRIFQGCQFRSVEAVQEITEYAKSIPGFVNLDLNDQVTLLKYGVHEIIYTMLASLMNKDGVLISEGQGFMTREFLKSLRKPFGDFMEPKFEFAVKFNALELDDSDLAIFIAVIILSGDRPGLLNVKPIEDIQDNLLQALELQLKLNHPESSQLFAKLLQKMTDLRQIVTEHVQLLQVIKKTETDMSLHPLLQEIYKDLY
Sequence of Vitamin D3 receptor (Homo sapiens) (P11473 whole entry, looked up): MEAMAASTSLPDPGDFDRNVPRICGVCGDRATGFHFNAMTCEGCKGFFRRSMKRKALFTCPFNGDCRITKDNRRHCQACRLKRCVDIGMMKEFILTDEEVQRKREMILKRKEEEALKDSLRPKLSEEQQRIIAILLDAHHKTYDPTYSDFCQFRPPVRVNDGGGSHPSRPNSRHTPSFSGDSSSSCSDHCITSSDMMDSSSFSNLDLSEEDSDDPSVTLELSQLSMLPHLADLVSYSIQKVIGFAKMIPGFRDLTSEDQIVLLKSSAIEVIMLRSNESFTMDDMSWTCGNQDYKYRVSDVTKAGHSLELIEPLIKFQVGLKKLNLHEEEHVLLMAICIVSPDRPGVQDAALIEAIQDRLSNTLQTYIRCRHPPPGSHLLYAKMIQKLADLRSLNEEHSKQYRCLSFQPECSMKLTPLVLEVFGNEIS
Sequence of Nuclear receptor subfamily 1 group I member 2 (Rattus norvegicus) (Q9R1A7 whole entry, looked up): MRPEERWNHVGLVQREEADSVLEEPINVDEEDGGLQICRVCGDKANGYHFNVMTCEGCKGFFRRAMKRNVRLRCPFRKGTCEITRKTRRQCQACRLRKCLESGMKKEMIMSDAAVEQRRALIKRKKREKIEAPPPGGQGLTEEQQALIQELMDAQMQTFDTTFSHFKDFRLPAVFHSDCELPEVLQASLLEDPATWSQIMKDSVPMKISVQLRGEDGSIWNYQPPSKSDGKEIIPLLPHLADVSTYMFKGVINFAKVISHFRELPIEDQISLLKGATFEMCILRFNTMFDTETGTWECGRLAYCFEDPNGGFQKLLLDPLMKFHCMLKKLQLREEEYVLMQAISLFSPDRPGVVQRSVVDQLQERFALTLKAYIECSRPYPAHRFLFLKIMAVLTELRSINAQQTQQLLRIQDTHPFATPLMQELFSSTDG
Sequence of Retinoic acid receptor RXR-alpha (Homo sapiens) (P19793 whole entry, looked up): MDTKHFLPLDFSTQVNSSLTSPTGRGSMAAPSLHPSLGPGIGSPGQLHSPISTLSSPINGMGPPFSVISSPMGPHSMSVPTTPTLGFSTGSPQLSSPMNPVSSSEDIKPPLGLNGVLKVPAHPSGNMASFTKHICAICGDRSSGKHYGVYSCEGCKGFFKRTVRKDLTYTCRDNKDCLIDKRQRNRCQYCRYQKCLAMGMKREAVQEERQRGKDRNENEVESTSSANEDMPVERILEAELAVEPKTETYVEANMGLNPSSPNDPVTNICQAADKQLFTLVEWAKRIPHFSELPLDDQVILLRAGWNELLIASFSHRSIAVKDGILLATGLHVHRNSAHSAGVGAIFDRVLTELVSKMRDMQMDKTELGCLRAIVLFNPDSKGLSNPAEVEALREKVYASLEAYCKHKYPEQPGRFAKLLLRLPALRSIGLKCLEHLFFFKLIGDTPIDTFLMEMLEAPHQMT

Cc1ccc(C(C)(C)C)cc1
inactive: outcome [1]

O=C(O)/C=C/c1ccc(/C=C/C(=O)O)cc1
inactive: outcome [1]

O=C(O)C(F)(F)C(F)(F)C(F)(F)C(F)(F)C(F)(F)C(F)(F)C(F)(F)C(F)(F)C(F)(F)F
7.25% and 27.2%: max response [4]
inactive: activation [2] -0.443% | Potency [3] | Potency [5] | Potency [6] | Potency [7] | Potency [9] | Potency [10] | max response [12] 20.8% | activity change % (negative = inhibition) [13] -14.6% and -11.9% | activation [14] 5.35% | activation [15] 1.39% and -1.65% | activation [16] -2.6% and 0.106% | max response [17] -0.9% and 3.39% | Potency [18] | max response [19] -6.6% and -12.4% | max response [20] -5.33% and -8.2% | Potency [21] | max response [22] -0.489% and -1.36% | outcome [23]
-12.9% and -38.7%: max response [8]
-7.72%: max response [11]

CCCCOC(=O)[C@@H](C)Oc1ccc(Oc2ccc(C#N)cc2F)cc1
10.2%: max response [8]
13.4%: max response [11]
inactive: activation [2] -11.2% | Potency [3] | outcome [1] | Potency [6] | outcome [24] | Potency [9] | Potency [10] | max response [12] 12.7% | activity change % (negative = inhibition) [13] 0.16% | activation [14] -5.96% | activation [15] 0.919% | activation [16] -2.2% | max response [17] 5.77% | Potency [18] | max response [19] -7.64% | max response [20] 2.82% | max response [22] 1.04% | outcome [23]

S=C([S-])NCCNC(=S)[S-].[Zn+2]
2.58%: max response [8]
inactive and 68.6 µM (active): Potency [18]
active: Potency [25] 21.7 µM and 27.3 µM
inactive: activation [2] 4.35% | Potency [9] | max response [12] 15.4% and -59.9%
-2.08% and 15.4%: max response [11]

COP(=O)(NC(C)=O)SC (configuration not stated)
-7.01%: max response [4]
4.58%: max response [8]
inactive: activation [2] -2.58% | outcome [1] | Potency [5] | Potency [6] | Potency [7] | Potency [26] | outcome [24] | Potency [9] | Potency [10] | max response [12] -12.8% | activity change % (negative = inhibition) [13] -13.5% | Potency [25] | activation [14] -0.529% | activation [16] -1.62% | max response [17] -0.657% | Potency [18] | max response [19] -8.51% | max response [20] -8.22% | Potency [21] | max response [22] -1.19% | outcome [23]
3.46%: max response [11]

Oc1ccc(C(c2ccc(O)cc2)(C(F)(F)F)C(F)(F)F)cc1
-38.3%: max response [4]
active: Potency [25] 48.6 µM
inactive: activation [2] -15.3% | outcome [1] | Potency [26] | outcome [24] | activation [14] 22.5% | activation [15] -2.42% | activation [16] 0.672% | max response [17] -3.57% | Potency [18] | max response [19] -1.13% | max response [20] -18.6% | Potency [21] | max response [22] 0.831%

CCOc1cc(Oc2ccc(C(F)(F)F)cc2Cl)ccc1[N+](=O)[O-]
-9.67%: max response [11]
inactive: activation [2] -12.9% | Potency [3] | outcome [1] | Potency [10] | max response [12] -3.17% | activation [14] 3.72% | activation [16] 3.8% | Potency [18] | max response [19] -9.09% | max response [20] -7.71%

Cc1ccc2ccccc2c1[N+](=O)[O-]
inactive: outcome [1]

Nc1ccc(F)cc1F
inactive: outcome [1]

CCCCCCCCN
inactive: outcome [1]

CCN(Cc1ccccc1)c1ccccc1
inactive: outcome [1]

CC/C=C/CCCCCCCCCCOC(C)=O
inactive: outcome [1]

CCOCCOCCOCC
inactive: outcome [1]

Source: PubChem BioAssay (NCATS)
